The source of these data is PubChem BioAssay (NCI).

Values joined by “and” are separate entries in the source; they are usually repeats but may differ in a detail not shown here. Identical values can stand only once. The panel holds about 83,000 compounds, 20% with a hit somewhere; the sample as a whole holds those more often.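 For each line, cells grew in 96-well plates with the test compound present at a single concentration for 48 hours.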 Unmarked numbers belong to inactive results. Active and inactive are the calls of the source.

The test system of one assay is OVCAR-4 ovarian. The assay can be described thus: NCI-60 one-dose screen, 48 h (100 = growth as untreated, 0 = no growth, -100 = all killed). The following applies: 10 µM. The procedure:
Growth inhibition of the OVCAR-4 human tumor cell line is measured as a screen for anti-cancer activity. Cells are grown in 96 well plates and exposed to the test compound for 48 hours. Compounds are tested at a single concentration, which is 10^-5 M for most compounds. The reported endpoint is percent growth (GI% or GIPRCNT), where numbers from 0 - 100% represent growth inhibition, and numbers from -100% - 0 represent cell death. For example, a value of 40 represents 60% growth inhibition. A value of 0 means no net growth occurred over the course of the experiment. A value of -40 indicates 40% of cells at the beginning of the experiment died by the end of the experiment. A value of -100 means all cells are dead at the end of the experiment.
NCI-60 Human Tumor Cell Lines Screen was performed using the standard one-dose NCI protocol, which is described in more detail at https://dtp.cancer.gov/discovery_development/nci-60/default.htm.
Compounds with GIPRCNT values below 10 were considered active. Activity score was based on GIPRCNT using the following formula: […]
Score is 0 for GIPRCNT values of 100 or above, 50 for GIPRCNT values of 0, and 100 for GIPRCNT values of -100.
As for `O=c1ccn2c(n1)OC1CC2OC1COC(c1ccccc1)(c1ccccc1)c1ccccc1` (stereo not given), the growth was 110%.

The assay is the same for the next values; noted with them: 10 µM unless noted.
Regarding `CC1NC(C)c2ccc3ccccc3c2O1` (stereo not given), the growth is 111%.

As to `Cc1c(O)nc(N)[nH]c1=O`, the growth is 118%.

As for `Cc1cnc(N)s1`, the growth was 103%.

For the molecule `Nc1c(S(=O)(=O)O)cc(Br)c2c1C(=O)c1ccccc1C2=O`, the growth was 101% and 111%.

With `O=P(O)(O)OC1C(OP(=O)(O)O)C(OP(=O)(O)O)C(OP(=O)(O)O)C(OP(=O)(O)O)C1OP(=O)(O)O.[Cu+2]` (stereo not given), the growth is 110%.

Regarding `O=C1Cc2ccccc2C(=O)N1`, the growth was 63.4%.

On to `CCCC(=O)Oc1ccc(CC)cc1`, for which the growth was 97.3%.

On to `CCN(CC)C(=S)SCCO`, for which the growth is 113%.

For the molecule `CCCCOC1NC(=O)NC(=O)C1(F)C(=O)OCC` (stereo not given), the growth was 98.9% and 75.8%.

With `N=c1sc2ccccc2n1CC(=O)O`, the growth is 115%.

In the case of `CC1(C)CC(=O)NC1=O`, the growth is 102%.

Turning to `OCCS`, the growth is 101%.

For the molecule `Cn1c(N)c(N=O)c(=O)n(C)c1=O`, the growth is 111% and 103%.

In the case of `O=C(O)c1cc(=O)[nH]c(=O)[nH]1`, the growth is 107% and 101%.

`CCN(CC)C(CC(=O)c1ccccc1)C(=O)c1ccccc1` (stereo not given): the growth is 93.3%.

As for `CC(C)(C)OC(=O)CC1(O)CCCCC1`, the growth was 97.9%.

For `CC1OS(=O)OC1C` (stereo not given), the growth was 104% and 100%.

Turning to `O=C(OCc1ccccc1)c1ccccc1`, the growth was 108%.

As for `O=C(O)COc1ccccc1F`, the growth was 111%.

`Cc1ccc(S(=O)(=O)n2ccnc2)cc1`: the growth was 102%.

Consider `Cc1nc(Nc2ccc(Cl)cc2)c2cnn(-c3ccccc3)c2n1`, for which the growth is 103%.

`NCCSSC/C=C\CSSCCN`: the growth was 103%.

Turning to `CC(C)=NOC(C)C(=O)O` (stereo not given), the growth is 108%.

Regarding `CC(=O)Oc1ccc(C2(c3ccc(OC(C)=O)cc3)C(=O)Nc3ccccc32)cc1`, the growth was 6.67% (active) and -15.3% (active).

On to `Nc1ccccc1SC(CC(=O)c1ccccc1)c1cccc([N+](=O)[O-])c1` (stereo not given), for which the growth was 89% and 74.5%.

Regarding `NC1=NC(c2ccccc2)N=C(Nc2ccccc2)N1` (stereo not given), the growth was 117% and 62.4%.

As for `Cc1ccc2cccc([N+](=O)[O-])c2n1`, the growth is 128% and 103%.

Take `Nc1ccccc1SC1CC(=O)N(c2ccc(I)cc2)C1=O` (stereo not given): the growth was 93.8%.

Turning to `CN(C)C(=S)N(C)C`, the growth was 101%.

Regarding `O=c1[nH]c(=O)c2[nH]c(=O)[nH]c2[nH]1`, the growth was 109%.

On to `OCCSc1ccc(Cl)cc1`, for which the growth was 104% and 99.9%.

Consider `COc1ccc2oc3cc(NCCN(C)C)ccc3c(=O)c2c1`, for which the growth was 106% and 91.7%.

On to `NNC(=O)Nc1ccccc1`, for which the growth is 104%.

`CC1(C)OC(=O)C(=Cc2ccc(C#N)cc2)C(=O)O1`: the growth was 115% and 98.3%.

With `CC1(CO)CCCC1NCCNC1CCCC1(C)CO` (stereo not given), the growth is 90.4% and 101%.

Take `N=C(N=C(N)N)N1CCOCC1`: the growth was 95.4% and 108%.

`OCc1cccc(F)c1`: the growth was 113%.

Consider `OC1CCCN(Cc2ccccc2)C1` (stereo not given), for which the growth is 129%.

The assay is the same for the next values; noted with them: 100 µM.
Turning to `O=c1ccn2c(n1)OC1CC2OC1COC(c1ccccc1)(c1ccccc1)c1ccccc1` (stereo not given), the growth was 84.7%.
